High-throughput results from PubChem.
eIF4H FP inh – inhibitors of RNA binding by human eIF4H; eIF4H fluorescence polarization binding assay; inhibition, % at 35 µM; 290,000 compounds, 0.94% hits; Q15056;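 further: calls also rest on retests at 20 µM and on dose response follow-up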
eIF4E 4G PPI – inhibitors of eIF4E and eIF4G interaction in translation initiation | inhibition, % at 21.7 µM | P63073+Q04637 | TR-FRET eIF4E-eIF4GI(517-606) binding, 2 h | 220,000 compounds, 0.37% hits;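 active means inhibition above about 30%, limit read from the data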;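 further: 0% = full FRET control wells and 100% = background wells lacking eIF4GI fragment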
PABP FP inh – blocks human PABP binding to poly(A) RNA; P11940; fluorescence polarization; calls only at 35 µM; 290,000 compounds, 1% hits;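 further: calls also rest on retests at 20 µM and on dose response follow-up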
PERK inhibitor – inhibitors of human PERK kinase; CHO PERK-DD fusion, SEAP luminescence translation reporter; inhibition, % at 5.6 µM; 220,000 compounds, 0.17% hits; AID 1416;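 active means inhibition above the mean inhibition of all tested compounds plus 3 SD, set separately per screening campaign, cut at about 2.9% in these data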;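 further: PERK kinase domain activated by AP20187 dimerizer at 100 nM; 0% = DMSO with dimerizer and 100% = rapamycin at 8.4 µM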
PABP1 MLLE inh – inhibitors of microRNA-mediated deadenylation, human PABP1 MLLE binding; P11940; GST-MLLE / FITC-PAM2 fluorescence polarization; inhibition, % at 20 µM; 360,000 compounds, 0.36% hits; AID 588489; in the data active means inhibition above about 35%, passing the limit was not always enough;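 further: plate controls were DMSO wells with GST-MLLE for no effect and wells lacking GST-MLLE protein for full effect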
* marks the source's active call; other numbers are inactive results; i = inactive; ? = inconclusive; . = no result given; + = active, no number; [ ] = dose if it differs, or a comment. Rows were chosen to be rich in hits. Some 1.6% of all compounds tested hit in one or more screens of this group. Unless noted, how the calls were made is not given here.

SMILES	eIF4H FP inh	eIF4E 4G PPI	PABP FP inh	PERK inhibitor	PABP1 MLLE inh
O=[N+]([O-])c1ccc(N=Cc2sc3ccccc3c2O)cc1	40.6	-3.0	i	0.2	-56.3
O=C1CCCC(=O)C1CS(=O)(=O)c1ccccc1	-7.6	8.5	i	-0.4	52.2*
COc1cccc2c1NC(C(=O)O)C1CC=CC21 (centres undefined)	95.6*	48.3*[fluorescence artefact?]	+	0.8	22.4
O=c1cc(CCl)nc2sc3ccccc3n12	28.3	39.7*	?	1.6	-3.2
CN1CCN(C(=O)c2cc([N+](=O)[O-])ccc2Cl)CC1	-0.5	.	i	.	6.3
COCCn1c(SCc2nc3sc(C(=O)OC)c(C)c3c(=O)[nH]2)nc2ccccc21	53.2	-14.2	i	0.1	-87.5
O=S(=O)(Nc1c(F)cccc1F)c1ccc(Cl)nc1	.	.	.	.	17.4
Cc1ccc(C(=O)N2CCN(CCNC(=O)C(=O)NCc3ccc(Cl)cc3)CC2)cc1	.	.	.	.	-15.0
CSCCC(NC(=O)COc1ccccc1)C(=O)N1CCN(c2ccccc2O)CC1 (centres undefined)	.	.	.	.	5.0
COc1cccc(CNC(=O)c2ccc(S(=O)(=O)N3CCOCC3)cc2)c1	.	.	.	.	11.8
O=C(/C=C/c1ccco1)N1CCc2ccccc21	17.6*	3.7	i	-0.5	7.9
CCOC(=O)c1cc2c(=O)n3ccccc3nc2n(Cc2ccco2)c1=NC(=O)c1ccccc1OC	51.3*	2.5	i	1.0	3.0
CC1(C(=O)Nc2ccccc2F)CCN1C(=O)Cc1ccc(-c2ccccc2)cc1 (centres undefined)	.	.	.	.	-4.8
CC(C)c1nc2sc3c(SCC(=O)NCc4ccco4)ncnc3c2c2c1CCC2	14.0*	-89.0	i	0.6	3.7
Cc1nonc1C(=O)N/N=C/c1ccc([N+](=O)[O-])o1	89.1*	-0.1	+	-0.2	-0.4
COC(=O)c1ccccc1NC(=O)COC(=O)c1ccc(C)c(NC(=O)c2ccco2)c1	-4.3	85.8*[fluorescence artefact?]	i	-0.8	-9.6
CN(c1ccccc1)S(=O)(=O)c1cccc(NC(=O)CCNC(=O)c2ccco2)c1	.	.	.	.	-3.2
COc1ccc2[nH]c3c(C)c4ccncc4c(C)c3c2c1	29.1	33.4*	i	-1.2	-12.9
Cc1ccc(CCNC(=O)c2coc3nc4ccccc4nc23)cc1	73.1	-69.3	+	0.2	-27.6
CCOC(=O)Cn1nc2sc3ccccc3n2c(=O)c1=O	-8.1	2.2	i	0.1	-11.2
CCOC(=O)c1cc(C)sc1/N=C/C1=C(O)CCCC1=O	54.7*	-3.6	+	-1.2	28.9
CC(=O)OC1=C(C#N)Cn2ccc3cccc1c32	1.9	31.5*	i	0.0	.
CCn1c(CSc2nc3ccccc3[nH]2)nc2cc(C(=O)O)ccc21	13.7	-5.4	i	0.6	-33.8
COC(=O)c1sc2nc(CSc3ccc(Br)cc3)[nH]c(=O)c2c1C	51.2*	-1.9	+	1.1	-38.7
Cc1ccc(C(=O)N2CCN(S(=O)(=O)c3ccccc3[N+](=O)[O-])CC2)o1	51.2*	3.4	i	0.3	-9.4
SMILES	eIF4H FP inh	eIF4E 4G PPI	PABP FP inh	PERK inhibitor	PABP1 MLLE inh
COc1ccc(-c2nc(-c3ccccc3)nc(N3CCN(C)CC3)c2C#N)cc1	0.4	-0.2	i	0.4	5.0
Cc1cn2c(N)c(C=C3C=C(Cl)C(=O)C(Cl)=C3)c(=O)nc2s1	?	-0.8	?	-0.1	-121.3
CCN(CC)c1ccc2cc(C(=O)Nc3ccc(-n4cnnn4)c(OC)c3)c(=O)oc2c1	76.0*	.	+	.	.
O=C(CBr)N1CCc2ccccc2C(c2ccccc2)C1 (centres undefined)	84.0*	3.2	i	1.1	-125.7
CCCn1c(SCC(=O)N2CCc3ccccc32)n[nH]c1=O	.	.	.	.	-3.2
Cc1oc2c(C)c(O)ccc2c(=O)c1N1C(=O)c2ccccc2C1=O	-7.5	16.1	i	-0.1	-7.5
Cc1cccc(NC(=O)c2nc[nH]c2C(=O)N[C@@H](C)C(=O)OC(C)(C)C)c1	5.3	1.4	i	.	22.9
Cc1cccc(C(=O)NC(=S)Nc2ccc3[nH]c(=O)[nH]c3c2)c1	-1.3	0.2	i	1.1	12.3
CCOC(=O)c1nn(C)c(=S)n(C)c1=O	.	.	.	.	16.7
CCOC(=O)c1ccc(-c2ccc3ncnc(NCc4csc(C)n4)c3c2)o1	.	.	.	.	10.6
N=c1c(S(=O)(=O)c2ccc(Br)cc2)cc2c(=O)n3ccccc3nc2n1Cc1ccccc1	39.2	.	i	.	70.2
COc1cc(C(=O)Nc2ccc3c(c2)OCCO3)ccc1-n1cnnn1	-9.5	4.3	i	-0.1	6.9
CC(Oc1cccc(Cl)c1)C(=O)N1CCCN(C)CC1 (centres undefined)	-12.2	.	i	.	3.8
CCOC(=O)Cc1c(C)nc2c(-c3ccccc3)c(C)[nH]n2c1=O	1.0	0.8	i	3.0*	3.6
Cc1cccc(C2Nc3cccc4cccc(c34)N2)c1	52.8*	.	i	.	-5.8
CCOC(=O)c1ccc(N2CSC3=C(C#N)C(c4cccs4)CC(=O)N3C2)cc1 (centres undefined)	3.8	6.7	i	0.5	-36.5
Cc1c(C(=O)Nc2cccc(Cl)c2)c2ccccn2c1CCc1ccncc1	?	2.5	+	-0.3	-24.8
FC(F)(F)c1ccc(Cl)c(-n2c(-c3ccco3)n[nH]c2=S)c1	-9.7	.	i	.	-46.3
CC(=O)c1ccccc1OCc1ccc(S(=O)(=O)Cc2ccccc2)cc1	-8.9	.	i	.	-7.0
CCOC(=O)c1sc(N=NC2=C(O)CC(C)(C)CC2=O)c(C(=O)OCC)c1C	59.5*	-2.0	i	0.3	49.0
COc1cc(NS(=O)(=O)c2ccc3c(c2)C(C)(C)C(=O)N3C)cc(OC)c1	21.4	.	i	.	-7.4
O=C(Nn1cnc2ccccc2c1=O)c1ccc(Cl)c([N+](=O)[O-])c1	4.1	.	i	.	-2.9
COc1ccc(Cc2nnc(NC(=O)Cc3cccs3)s2)cc1OC	1.7	36.8*	i	0.2	-12.6
CCOC(=O)/C=C(\C)Sc1cc(O)c2ccccc2c1O	16.1	4.7	i	-1.3	61.6*
O=C(N/N=C/c1ccc([N+](=O)[O-])o1)c1cc(-c2cccc(Br)c2)nc2ccccc12	56.0*	1.4	i	-0.7	-19.3
SMILES	eIF4H FP inh	eIF4E 4G PPI	PABP FP inh	PERK inhibitor	PABP1 MLLE inh
Clc1cccc2c1CCN(Cc1nc(-c3cnccn3)no1)C2	11.1	0.6	i	-0.1	14.6
Cc1cc(N)ccc1NC(=O)CN1CCOCC1	-12.2	.	i	.	-7.0
COC(=O)c1ccc(NS(=O)(=O)c2ccccc2)o1	0.7	-2.2	i	1.4	-8.8
COC(=O)C1=C(NC(=O)c2ccc(C)c(C)c2)CCS1	1.2	-5.7	i	0.8	39.2*
Cc1ccc2nc(-c3ccc(N4C(=NC(=O)CCC(=O)O)SC5CS(=O)(=O)CC54)cc3)sc2c1 (centres undefined)	69.5*	10.9	+	0.1	-10.2
CCCCN(C)C(=O)Cn1ncc2c3ccccc3n(CCC)c2c1=O	-21.1	.	i	.	-1.0
CC(Oc1ccc2c3c(c(=O)oc2c1)CCC3)C(=O)NCC1CCC(C(=O)O)CC1 (centres undefined)	7.5	.	i	.	2.8
